About 2,000 (36%) of roughly 5,500 compounds were called active. Another 18% or so got no clear call; they are omitted. Some of the results follow. Values without a mark were called inactive. No stated cut-off is given here; in the data, active means normalized growth mostly below about 0.91 (no sharp cut-off); inconclusive means no clear call, values can overlap the other calls; inactive means mostly above about 0.92.
Assay: chemical genetic growth profiling, strain panel (AID 1159580);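 further: tested at 20 µM; growth read once vehicle control cultures reached saturation at 30 °C; 1 = growth at the plate median or of vehicle wells; lower values mean less growth of the strain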
Conditions: growth OD

SMILES: O=c1oc2cc(O)ccc2s1
- normalized growth (S. cerevisiae deletion strains, locus YJR043C, strain POL32, active compounds read low): 0.962
- normalized growth (S. cerevisiae deletion strains, locus YJR075W, strain HOC1, active compounds read low): 0.958
- normalized growth (S. cerevisiae deletion strains, locus YKL009W, strain mrt4, active compounds read low): 0.952
- normalized growth (S. cerevisiae deletion strains, locus YKL068W, active compounds read low): 0.995
- normalized growth (S. cerevisiae deletion strains, locus YKL085W, strain MDH1 (second series), active compounds read low): 0.975
- normalized growth (S. cerevisiae deletion strains, locus YKL085W, strain MDH1, active compounds read low): 0.975
- normalized growth (S. cerevisiae deletion strains, locus YKL160W, strain elf1, active compounds read low): 0.99
- normalized growth (S. cerevisiae deletion strains, locus YKL190W, strain CNB1, active compounds read low): 1
- normalized growth (S. cerevisiae deletion strains, locus YKR001C, strain vps1, active compounds read low): 0.894 (active)
- normalized growth (S. cerevisiae deletion strains, locus YKR026C, strain gcn3, active compounds read low): 1.01
- normalized growth (S. cerevisiae deletion strains, locus YKR091W, strain srl3, active compounds read low): 1.01
- normalized growth (S. cerevisiae deletion strains, locus YLL001W, strain dnm1, active compounds read low): 0.974
- normalized growth (S. cerevisiae deletion strains, locus YLL026W, active compounds read low): 0.99
- normalized growth (S. cerevisiae deletion strains, locus YLL041C, strain sdh2, active compounds read low): 1.02
- normalized growth (S. cerevisiae deletion strains, locus YLR027C, strain aat2, active compounds read low): 0.983
- normalized growth (S. cerevisiae deletion strains, locus YLR039C, strain RIC1, active compounds read low): 0.909
- normalized growth (S. cerevisiae deletion strains, locus YLR058C, strain SHM2, active compounds read low): 0.983
- normalized growth (S. cerevisiae deletion strains, locus YLR102C, strain apc9, active compounds read low): 0.963
- normalized growth (S. cerevisiae deletion strains, locus YLR221C, strain rsa3, active compounds read low): 0.971
- normalized growth (S. cerevisiae deletion strains, locus YLR258W, strain gsy2, active compounds read low): 1
- normalized growth (S. cerevisiae deletion strains, locus YLR262C, strain YPT6 (second series), active compounds read low): 0.965
- normalized growth (S. cerevisiae deletion strains, locus YLR262C, strain YPT6, active compounds read low): 0.981
- normalized growth (S. cerevisiae deletion strains, locus YLR268W, strain sec22, active compounds read low): 0.903
- normalized growth (S. cerevisiae deletion strains, locus YLR320W, strain mms22, active compounds read low): 0.962
- normalized growth (S. cerevisiae deletion strains, locus YLR330W, strain CHS5, active compounds read low): 0.982
- normalized growth (S. cerevisiae deletion strains, locus YLR342W, strain FKS1 (second series), active compounds read low): 0.956
- normalized growth (S. cerevisiae deletion strains, locus YLR342W, strain FKS1, active compounds read low): 1
- normalized growth (S. cerevisiae deletion strains, locus YLR357W, strain rsc2, active compounds read low): 0.995
- normalized growth (S. cerevisiae deletion strains, locus YLR370C, strain arc18, active compounds read low): 0.999
- normalized growth (S. cerevisiae deletion strains, locus YLR371W, strain rom2, active compounds read low): 0.965
- normalized growth (S. cerevisiae deletion strains, locus YLR384C, strain iki3, active compounds read low): 1.02
- normalized growth (S. cerevisiae deletion strains, locus YLR418C, strain cdc73, active compounds read low): 0.929
- normalized growth (S. cerevisiae deletion strains, locus YML016C, strain PPZ1, active compounds read low): 0.98
- normalized growth (S. cerevisiae deletion strains, locus YML032C, strain rad52, active compounds read low): 0.858 (active)
- normalized growth (S. cerevisiae deletion strains, locus YML120C, strain ndi1, active compounds read low): 0.994
- normalized growth (S. cerevisiae deletion strains, locus YML124C, strain tub3, active compounds read low): 0.962
- normalized growth (S. cerevisiae deletion strains, locus YMR058W, strain fet3, active compounds read low): 0.967
- normalized growth (S. cerevisiae deletion strains, locus YMR078C, strain ctf18, active compounds read low): 0.95
- normalized growth (S. cerevisiae deletion strains, locus YMR125W, strain sto1, active compounds read low): 1.12 [resistant] (active)
- normalized growth (S. cerevisiae deletion strains, locus YMR129W, active compounds read low): 1
- normalized growth (S. cerevisiae deletion strains, locus YMR205C, strain PFK2, active compounds read low): 0.969
- normalized growth (S. cerevisiae deletion strains, locus YMR223W, strain ubp8, active compounds read low): 0.96
- normalized growth (S. cerevisiae deletion strains, locus YMR231W, strain pep5, active compounds read low): 1.03
- normalized growth (S. cerevisiae deletion strains, locus YMR263W, strain SAP30, active compounds read low): 0.956
- normalized growth (S. cerevisiae deletion strains, locus YMR307W, strain GAS1, active compounds read low): 0.946
- normalized growth (S. cerevisiae deletion strains, locus YNL067W, strain RPL9B, active compounds read low): 0.926
- normalized growth (S. cerevisiae deletion strains, locus YNL071W, strain lat1, active compounds read low): 1.01
- normalized growth (S. cerevisiae deletion strains, locus YNL128W, strain TEP1, active compounds read low): 0.962
- normalized growth (S. cerevisiae deletion strains, locus YNL153C, strain GIM3, active compounds read low): 0.948
- normalized growth (S. cerevisiae deletion strains, locus YNL209W, strain ssb2, active compounds read low): 1
- normalized growth (S. cerevisiae deletion strains, locus YNL233W, strain BNI4, active compounds read low): 0.955
- normalized growth (S. cerevisiae deletion strains, locus YNL248C, strain rpa49, active compounds read low): 1.04
- normalized growth (S. cerevisiae deletion strains, locus YNL250W, strain rad50, active compounds read low): 0.941
- normalized growth (S. cerevisiae deletion strains, locus YNL271C, strain bni1, active compounds read low): 0.939
- normalized growth (S. cerevisiae deletion strains, locus YNL298W, strain CLA4, active compounds read low): 0.917
- normalized growth (S. cerevisiae deletion strains, locus YNL307C, strain MCK1, active compounds read low): 0.959
- normalized growth (S. cerevisiae deletion strains, locus YNL322C, strain KRE1 (second series), active compounds read low): 1.01
- normalized growth (S. cerevisiae deletion strains, locus YNL322C, strain KRE1, active compounds read low): 0.99
- normalized growth (S. cerevisiae deletion strains, locus YNR049C, strain mso1, active compounds read low): 0.999
- normalized growth (S. cerevisiae deletion strains, locus YNR052C, strain pop2, active compounds read low): 0.966
- normalized growth (S. cerevisiae deletion strains, locus YOL006C, strain TOP1, active compounds read low): 0.908
- normalized growth (S. cerevisiae deletion strains, locus YOL012C, strain htz1): 1.09
- normalized growth (S. cerevisiae deletion strains, locus YOL147C, strain pex11, active compounds read low): 0.964
- normalized growth (S. cerevisiae deletion strains, locus YOR001W, strain rrp6, active compounds read low): 0.994
- normalized growth (S. cerevisiae deletion strains, locus YOR061W, strain CKA2, active compounds read low): 0.984
- normalized growth (S. cerevisiae deletion strains, locus YOR069W, strain VPS5, active compounds read low): 0.984
- normalized growth (S. cerevisiae deletion strains, locus YOR070C, strain gyp1, active compounds read low): 1.01
- normalized growth (S. cerevisiae deletion strains, locus YOR080W, strain dia2, active compounds read low): 1.02
- normalized growth (S. cerevisiae deletion strains, locus YOR083W, strain WHI5, active compounds read low): 0.931
- normalized growth (S. cerevisiae deletion strains, locus YOR106W, strain vam3, active compounds read low): 0.972
- normalized growth (S. cerevisiae deletion strains, locus YOR136W, strain idh2, active compounds read low): 0.972
- normalized growth (S. cerevisiae deletion strains, locus YOR144C, strain elg1, active compounds read low): 0.966
- normalized growth (S. cerevisiae deletion strains, locus YOR184W, strain ser1, active compounds read low): 0.91
- normalized growth (S. cerevisiae deletion strains, locus YOR265W, strain rbl2, active compounds read low): 0.994
- normalized growth (S. cerevisiae deletion strains, locus YOR270C, strain vph1, active compounds read low): 0.943
- normalized growth (S. cerevisiae deletion strains, locus YOR290C, strain snf2, active compounds read low): 0.992
- normalized growth (S. cerevisiae deletion strains, locus YOR316C, strain cot1, active compounds read low): 0.968
- normalized growth (S. cerevisiae deletion strains, locus YPL051W, strain arl3, active compounds read low): 0.999
- normalized growth (S. cerevisiae deletion strains, locus YPL055C, strain LGE1, active compounds read low): 1
- normalized growth (S. cerevisiae deletion strains, locus YPL078C, strain atp4, active compounds read low): 0.987
- normalized growth (S. cerevisiae deletion strains, locus YPL106C, strain sse1, active compounds read low): 1.02
- normalized growth (S. cerevisiae deletion strains, locus YPL240C, strain hsp82, active compounds read low): 1.02
- normalized growth (S. cerevisiae deletion strains, locus YPL241C, strain CIN2, active compounds read low): 0.989
- normalized growth (S. cerevisiae deletion strains, locus YPR119W, strain clb2, active compounds read low): 0.967
- normalized growth (S. cerevisiae deletion strains, locus YPR141C, strain kar3, active compounds read low): 0.933
- normalized growth (S. cerevisiae deletion strains, locus YPR163C, strain tif3, active compounds read low): 0.965
- normalized growth (S. cerevisiae deletion strains, locus YPR167C, strain met16, active compounds read low): 0.965
- normalized growth (S. cerevisiae deletion strains, strain wtn01, active compounds read low): 0.876 (active)
- normalized growth (S. cerevisiae strains, strain wild type, active compounds read low): 0.978

Source: PubChem BioAssay AID1159580 (chemical genetic matrix, 2015)
